About 3,300 (8.5%) of roughly 39,000 compounds were called active. This excerpt belongs to a sample that is enriched for actives.

The test system of this assay is HepG2. Briefly: cytotoxicity call (relative viability < 0.9). To be noted: 10 µM.
With `Cn1c(=O)n2n(c1=O)[C@H](C1CC1)C=C1CN3[C@@H]([C@H](Cc4ccccc4)OC(=O)[C@@H]3Cc3ccc(-n4cc(CCC(=O)NO)nn4)cc3)[C@@H]12`, the cytotoxicity call is “inactive”.
Turning to `C[C@@H]1CCCCO[C@H](CN(C)C(=O)C2CCCCC2)[C@@H](C)CN([C@@H](C)CO)C(=O)c2cc(NC(=O)Nc3ccccc3)ccc2O1`, the cytotoxicity call is “active”.
With `O=c1cc(-c2ccccc2)oc2ccccc12` the entry was “inactive”; with `COc1ccc([Si](C)(C)[C@@H]2[C@@H](CCO)O[C@]3(C(=O)N(Cc4ccccc4)c4ccc(N(C=O)c5ccccc5)cc43)[C@H]2C)cc1`, “active”.
The same measure for `COc1ccc(S(=O)(=O)N(C)C[C@H]2OCCCC[C@H](C)Oc3ccc(NC(=O)Nc4ccc(C(F)(F)F)cc4)cc3C(=O)N([C@H](C)CO)C[C@@H]2C)cc1`: “active”; for `C[C@@H]1CN([C@@H](C)CO)C(=O)c2cc(NC(=O)Cc3cn(C)c4ccccc34)ccc2O[C@@H]1CN(C)CC1CCCCC1`: “inactive”; for `C[C@@H]1CN([C@@H](C)CO)C(=O)CCCn2nncc2CO[C@@H]1CN(C)C(=O)C1CC1`: “inactive”.
The same measure for `COc1ccc(CN(C)C[C@H]2Oc3c(NC(=O)Nc4ccc(C(F)(F)F)cc4)cccc3C(=O)N([C@@H](C)CO)C[C@@H]2C)cc1`: “inactive”; for `COc1ccc(C=CC(=O)O)cc1OC`: “inactive”; for `NC(=O)C1(N2CCCCC2)CCN(CCCC(=O)c2ccc(F)cc2)CC1`: “inactive”.
As for `C[C@@H]1CN([C@@H](C)CO)C(=O)Cc2cc(NC(=O)c3ccncc3)ccc2O[C@@H]1CN(C)S(=O)(=O)c1ccccc1`, the cytotoxicity call is “active”.
With `C[C@@H]1CCCCO[C@@H](CN(C)CC2CC2)[C@@H](C)CN([C@H](C)CO)C(=O)c2cc(NS(C)(=O)=O)ccc2O1` the entry was “inactive”; with `COc1ccc2c(c1)OCC(Cc1ccc(OC)c(O)c1)C2=O` (stereo not drawn), “active”.
As for `C[C@@H]1CN([C@@H](C)CO)C(=O)CCCn2nncc2CO[C@@H]1CN(C)C(=O)Nc1ccc2c(c1)OCO2`, the cytotoxicity call was “inactive”.
The same measure for `CCCc1ccc2c(c1)CNCCC2`: “inactive”.
The same measure for `Cc1noc(C)c1S(=O)(=O)Nc1ccc2c(c1)C(=O)N([C@@H](C)CO)C[C@H](C)[C@H](CN(C)Cc1ccc(-c3ccccc3)cc1)O2`: “inactive”; for `C[C@H](CO)N1C[C@H](C)[C@@H](CN(C)Cc2ccccc2)Oc2c(NC(=O)c3ccc(-c4nccs4)cc3)cccc2C1=O`: “inactive”.
With `CCC(=O)NCc1nn(C)c2c1COCC2` the entry was “inactive”; with `C[C@H](CO)N1C[C@H](C)[C@H](CN(C)C(=O)Nc2ccc3c(c2)OCO3)Oc2c(NC(=O)C3CCOCC3)cccc2C1=O`, “inactive”.
`O=S(=O)(NCC[C@@H]1CC[C@H](NS(=O)(=O)c2ccccc2Cl)[C@H](CO)O1)c1ccc(F)cc1`: the cytotoxicity call was “inactive”.
With `O=C1C(=Cc2cccs2)CCCC1=Cc1cccs1` the entry was “inactive”; with `C[C@@H]1CN([C@@H](C)CO)S(=O)(=O)c2ccc(C#C[C@@H](C)O)cc2O[C@H]1CN(C)C(=O)CN(C)C`, “inactive”; with `COc1ccc(S(=O)(=O)N(C)C[C@H]2OCCCC[C@H](C)Oc3ccc(NC(=O)NC4CCCCC4)cc3C(=O)N([C@@H](C)CO)C[C@H]2C)cc1`, “inactive”.
The same measure for `C[C@@H]1CN([C@@H](C)CO)C(=O)c2cccc(NC(=O)Nc3ccc(C(F)(F)F)cc3)c2O[C@@H]1CN(C)CC1CCCCC1`: “inactive”; for `C[C@H](CO)N1C[C@H](C)[C@H](CN(C)Cc2ccc(C(F)(F)F)cc2)Oc2ccc(NC(=O)CCC(F)(F)F)cc2C1=O`: “inactive”; for `Cc1ccc(=O)n(-c2ccccc2)c1`: “inactive”.
With `Cc1ccc(S(=O)(=O)Nc2ccc3c(c2)C(=O)N([C@@H](C)CO)C[C@@H](C)[C@H](CN(C)Cc2ccc(C(F)(F)F)cc2)OCCCC[C@@H](C)O3)cc1` the entry was “active”; with `C[C@H]1CCCCO[C@H](CN(C)S(=O)(=O)c2ccc(Cl)cc2)[C@@H](C)CN([C@@H](C)CO)C(=O)c2cc(NC(=O)Nc3ccc4c(c3)OCO4)ccc2O1`, “active”; with `Cn1c(=O)c2[nH]c(-[n+]3ccc(C(=O)O)cc3)nc2n(C)c1=O`, “active”.
On to `Cc1ccc(S(=O)(=O)N(C)C[C@@H]2OCCCC[C@H](C)Oc3ccc(NC(=O)NC4CCCCC4)cc3C(=O)N([C@H](C)CO)C[C@H]2C)cc1`, for which the cytotoxicity call was “active”.
The same measure for `C[C@@H]1O[C@@H](OC[C@H]2O[C@@H](OCCc3ccccc3)[C@H](O)[C@@H](O)[C@@H]2O)[C@H](O)[C@H](O)[C@H]1O`: “inactive”.
For `COc1cc2c(cc1O)[C@H](c1ccc(CN3CCCC3)cc1)N(Cc1cc3c(cc1Br)OCO3)CC2`, the cytotoxicity call was “inactive”.
With `C[C@@H]1CN([C@H](C)CO)C(=O)Cc2cc(NS(=O)(=O)c3ccc(Cl)cc3)ccc2O[C@@H]1CN(C)C(=O)Nc1ccc(C(F)(F)F)cc1` the entry was “inactive”; with `C[C@@H]1CCCCO[C@@H](CN(C)C(=O)c2ccccc2)[C@H](C)CN([C@@H](C)CO)C(=O)c2cc(NC(=O)Nc3ccc(F)cc3)ccc2O1`, “inactive”; with `COc1ccc(S(=O)(=O)Nc2ccc3c(c2)C(=O)N([C@@H](C)CO)C[C@@H](C)[C@H](CN(C)C(=O)Nc2ccccc2)OCCCC[C@@H](C)O3)cc1`, “inactive”.
With `C[C@H]1CCCCO[C@H](CN(C)Cc2ccc(C(F)(F)F)cc2)[C@@H](C)CN([C@@H](C)CO)C(=O)c2cc(NC(=O)Cc3ccccc3)ccc2O1`, the cytotoxicity call was “active”.
`C[C@H]1CCCCO[C@H](CN(C)S(=O)(=O)c2ccc(F)cc2)[C@@H](C)CN([C@@H](C)CO)C(=O)c2cc(NC(=O)NC3CCCCC3)ccc2O1`: the cytotoxicity call was “inactive”.
`COc1ccc(CN(C)C[C@@H]2OCCCC[C@@H](C)Oc3ccc(NC(=O)Nc4ccc5c(c4)OCO5)cc3C(=O)N([C@H](C)CO)C[C@@H]2C)cc1`: the cytotoxicity call is “inactive”.
The same measure for `COc1ccc([Si](C)(C)[C@H]2[C@H](CC(=O)N3Cc4ccccc4C[C@H]3CO)O[C@@]3(C(=O)N(C)c4c(Br)cc(C)cc43)[C@@H]2C)cc1`: “inactive”; for `C[C@@H]1CCCCO[C@@H](CN(C)Cc2ccc3c(c2)OCO3)[C@@H](C)CN([C@@H](C)CO)C(=O)c2cc(NS(=O)(=O)c3ccc(F)cc3)ccc2O1`: “active”; for `COc1ccc2c3c(n(c2c1)C)[C@H](CO)N(C[C@]13CN(C1)C(=O)c1ccncc1)C(=O)C1CCCCC1`: “inactive”.
As for `O=c1nc[nH]c2ccccc12`, the cytotoxicity call is “inactive”.
With `C[C@H](CO)N1C[C@H](C)[C@@H](CN(C)Cc2ccccc2)Oc2ccc(NC(=O)CCCN(C)C)cc2CC1=O`, the cytotoxicity call is “inactive”.
For the compound `Cn1ccc(C(=O)N2CCC3(CCOC[C@@H]3NS(C)(=O)=O)CC2)n1`, the cytotoxicity call is “inactive”.
Take `O=C(O)c1cn(-c2ccccc2)nn1`: the cytotoxicity call is “inactive”.
With `C[C@@H]1CN([C@@H](C)CO)C(=O)c2cccc(NS(=O)(=O)c3cccs3)c2O[C@@H]1CN(C)S(C)(=O)=O` the entry was “inactive”; with `C[C@H]1CCCCO[C@H](CN(C)Cc2ccc3c(c2)OCO3)[C@@H](C)CN([C@@H](C)CO)C(=O)c2cc(NC(=O)Nc3ccc(C(F)(F)F)cc3)ccc2O1`, “active”.
The same measure for `Cc1ccc(S(=O)(=O)Nc2ccc3c(c2)C(=O)N([C@H](C)CO)C[C@@H](C)[C@H](CN(C)Cc2ccc(C(F)(F)F)cc2)OCCCC[C@H](C)O3)cc1`: “active”; for `COc1ccc(NC(=O)N(C)C[C@@H]2OCCCC[C@@H](C)Oc3ccc(NC(=O)C4CCCCC4)cc3C(=O)N([C@H](C)CO)C[C@H]2C)cc1`: “inactive”.
The same measure for `C[C@H](O)C#Cc1cnc2c(c1)C(=O)N([C@@H](C)CO)C[C@@H](C)[C@H](CN(C)C(=O)Nc1ccc(C(F)(F)F)cc1)O2`: “inactive”; for `C[C@@H]1CCCCO[C@@H](CN(C)C(=O)Nc2ccc(F)cc2)[C@H](C)CN([C@H](C)CO)C(=O)c2cc(NC(=O)c3ccncc3)ccc2O1`: “inactive”.
`COc1cc(C(=O)N2CCC(N3CCN(C)CC3)CC2)ccc1Nc1ncc2c(n1)N(C)c1ccccc1C(=O)N2C`: the cytotoxicity call is “active”.
The same measure for `O=C(NCCn1ncc2c(=O)n(Cc3ccccc3)cnc21)c1ccc(S(=O)(=O)N2CCOCC2)cc1`: “inactive”.
With `C[C@@H]1CN([C@@H](C)CO)C(=O)c2cc(NS(=O)(=O)c3ccccc3)ccc2O[C@@H]1CN(C)S(C)(=O)=O` the entry was “inactive”; with `COc1ccc(C(=O)Nc2ccc3c(c2)C(=O)N(C)[C@H]2CC[C@H](CC(=O)NCC4CC4)O[C@@H]2CO3)cc1`, “inactive”.
The same measure for `COCC#Cc1ccc([C@@H]2[C@@H](CO)N3C(=O)CN(C(=O)C4CCOCC4)C[C@H]23)cc1`: “inactive”; for `C[C@@H]1CN([C@@H](C)CO)C(=O)c2cccc(NS(=O)(=O)c3ccc(F)cc3)c2O[C@@H]1CN(C)S(=O)(=O)c1cccs1`: “inactive”; for `CCCn1c(=O)c(C)cn2nc(N)nc12`: “inactive”.
`C[C@@H]1CN([C@@H](C)CO)C(=O)c2cccc(NC(=O)Nc3ccc4c(c3)OCO4)c2O[C@@H]1CN(C)Cc1ccc(Cl)c(Cl)c1`: the cytotoxicity call is “inactive”.
With `C[C@@H]1CN([C@H](C)CO)C(=O)c2cccc(NS(=O)(=O)c3cn(C)cn3)c2O[C@H]1CN(C)S(=O)(=O)c1ccccc1` the entry was “inactive”.
Consider `C[C@@H]1CCCCO[C@@H](CN(C)Cc2ccc(Cl)c(Cl)c2)[C@H](C)CN([C@@H](C)CO)C(=O)c2cc(NC(=O)CCC(F)(F)F)ccc2O1`, for which the cytotoxicity call was “inactive”.
The same measure for `C[C@@H]1CN([C@H](C)CO)C(=O)Cc2cc(NC(=O)Nc3ccccc3)ccc2O[C@@H]1CN(C)S(=O)(=O)c1cn(C)cn1`: “inactive”.
